High-throughput results as filed in PubChem BioAssay.
Shown is part of a subset that was picked to be rich in hits.
RmlC RmlD mix – RmlC and RmlD coupled enzyme inhibitors, primary screen, biochemical, 384-well, compound mixtures, retest; RmlC/RmlD coupled enzyme inhibition, 384-well mixture HTS; inhibition, % at 5.5 µM; 0.39% of 110,000 active; AID 1532, 2009; in the data active means inhibition above about 30%, passing the limit was not always enough; inconclusive means no clear call, values can overlap the other calls
HIV RNase H inh-1 – HIV-1 RT RNase H inhibitors, primary screen, biochemical, fluorescence. 1.9% of 65,000 active. inhibition, % at 10 µM. Gag-Pol polyprotein (Human immunodeficiency virus type 1 group M subtype B (isolate …. RT-RNase H RNA/DNA duplex cleavage; in the data active means inhibition above about 50%
HIV RNase H inh-2 – HIV-1 RT RNase H inhibitors, retest, confirmation, biochemical; shares compounds with HIV RNase H inh-1; Recombinant RT RNase H, fluorescent RNA/DNA duplex cleavage; inhibition, % at 10 µM; 39% of 1,000 active; AID 651, 2007; in the data active means inhibition above about 48%; inconclusive means no clear call, values can overlap the other calls
Numbers without * were called inactive; ? = inconclusive; nt = no result given.

SMILES	RmlC RmlD mix	HIV RNase H inh-1	HIV RNase H inh-2
CC(=O)NC1=C(C#N)C(c2ccccc2)c2c(ccc3ccccc23)O1 (centres undefined)	-9	nt	nt
CC(C)c1ccc(S(=O)(=O)N2CCN(CC(=O)Nc3ccc4c(c3)OCO4)CC2)cc1	7	-11	nt
COc1ccc(C2(O)CCN(CCCCOc3ccccc3)CC2)cc1	-7	2	nt
Cc1cc(NC(=O)c2ccc(S(=O)(=O)N3CCOCC3)cc2)nc2c1c(=O)oc1ccccc12	nt	41	nt
Oc1cc2c(cc1O)C1c3ccc(O)c(O)c3OCC1(O)C2 (centres undefined)	-9	nt	nt
c1ccc(OCc2nnc3sc(-c4cccs4)nn23)cc1	18	-20	nt
O=C(CN1C(=O)c2ccccc2C1=O)Nc1ccc(-c2nc3ccccc3o2)cc1	11	66*	1
N#Cc1nc(-c2cccs2)oc1N1CCOCC1	-8	-66	nt
C=C(C)C(=O)Nc1cccc(C2=NOC3(C2)C[C@@H](C(N)=O)N(C(=O)/C=C/C=C/C)C3)c1 (some centres undefined)	4	nt	nt
CCCCS(=O)(=O)NC1=NCN(Cc2ccco2)CN1	-13	31	nt
O=C(NCCc1c[nH]c2ccccc12)[C@@H]1C[C@H]1[C@@H](NP(=O)(c1ccccc1)c1ccccc1)c1ccccc1	-18	nt	nt
Cc1nc(=O)c(-c2ccccc2)c(C)n1CCCCCC(=O)O	9	nt	nt
CCSc1nc2c(c(=O)[nH]c(=O)n2C)n1CC(O)COc1ccccc1C (centres undefined)	6	76*	37
CCCCN1CC[C@H]2C=CC[C@@H](C(=O)Nc3nccs3)[C@H]2C1=O	-8	nt	nt
O=c1/c(=C/c2ccccn2)sc2nc3ccccc3n12	nt	60*	79*
CCOC(=O)c1sc(SCc2ccccc2)c2c1CC(C)(C)CC2=O	8	nt	nt
N#Cc1ccc(-c2ccccc2)nc1SCC(=O)c1cc2ccccc2oc1=O	28	nt	nt
Cn1cnnc1SCC(=O)N1CCC(Cc2ccccc2)CC1	8	-5	nt
CCC(C)c1ccc2oc(-c3ccc(NC(=O)c4ncn[nH]4)cc3)nc2c1 (centres undefined)	-111	64*	71*
c1cnn(-c2nc(N3CCOCC3)nc(N3CCOCC3)n2)c1	8	-15	nt
Cc1cccn2c(=O)c3cc(C#N)c(=NC(=O)c4ccncc4)n(CCCOC(C)C)c3nc12	?	-2	nt
CCOc1ccccc1N1CSC2=C(C#N)C(c3c(OC)ccc4ccccc34)CC(=O)N2C1 (centres undefined)	-3	73*	64*
COc1ccc(OC)c(S(=O)(=O)Nc2ccc(O)c(Sc3ncn[nH]3)c2)c1	5	94*	60*
CCCCn1c(CCC(=O)O)ccc1-c1cccs1	-12	-10	nt
Cc1c(-c2ccccc2)sc(N)c1C(=O)N1CCOCC1	-9	85*	25
SMILES	RmlC RmlD mix	HIV RNase H inh-1	HIV RNase H inh-2
Cn1nnnc1SCCOc1ccc(C#N)cc1	7	-8	nt
CCCCN(C(=O)Cn1nnc2ccccc21)C(C(=O)NCCOC)c1cccs1 (centres undefined)	1	nt	nt
CCn1c(Cc2ccccc2)nnc1SCC(=O)Nc1nc(C)c(C)s1	-13	64*	12
CCOC(=O)N1CCC(NC(=O)c2ccc3c(c2)N(Cc2ccc(C)cc2)CCS3)CC1	-46	nt	nt
Cc1cc(C)c(S(=O)(=O)NCC23C=CC(O2)C2C(=O)N(c4ccccc4)C(=O)C23)c(C)c1 (centres undefined)	-11	nt	nt
O=C(c1ccc(Cl)c(S(=O)(=O)NCc2ccccc2)c1)N1CCN(c2ccccn2)CC1	-15	nt	nt
COc1ccc(CN(C(=O)CSc2nnc(-c3ccccc3F)o2)c2ccc(F)cc2)cc1	-6	0	nt
Cc1ccc(CNc2ccc(O)cc2)cc1	nt	57*	3
CCN(CC)S(=O)(=O)c1csc(C(=O)OCC(=O)c2ccccc2)c1	6	nt	nt
Cc1sc2nc(SCC(=O)NCc3ccco3)n(Cc3ccccc3)c(=O)c2c1C	-5	nt	nt
O=c1/c(=C\c2cccn2-c2ccccc2)sc2nc3ccccc3n12	-1	89*	61*
N#CC1=C(N)SC(N)=C(C#N)C1CCC1CCCCC1	-1	80*	?
O=C(c1ccccc1)c1cnc(Nc2ccccc2Cl)s1	-21	nt	nt
C=CCn1c(-c2c[nH]c3ccccc23)n[nH]c1=S	3	57*	16
Nc1c(C(=O)NCc2cccnc2)sc(=S)n1-c1ccccc1	10	60*	63*
CN1C(=O)Cc2cc(S(=O)(=O)N3CCOCC3)ccc21	6	-1	nt
O=C(NC1CCS(=O)(=O)C1)c1c(NC(=O)C2COc3ccccc3O2)sc2c1CCCC2 (centres undefined)	2	54*	70*
COc1cccc(C2c3c(oc4ccc(Cl)cc4c3=O)C(=O)N2c2cc(C)on2)c1OC (centres undefined)	6	50*	42
Cc1c(NC(=O)OCCNC(=O)Nc2ccccc2)sc(=S)n1C	9	-1	nt
C=C1CCN([C@H](C(=O)OCc2cccc(C)c2)C(C)C)S(=O)(=O)c2ccccc21	7	nt	nt
COc1ccc(-c2cc(C(=O)N3CCN(c4ccccc4)CC3)no2)cc1OC	-23	nt	nt
COC(=O)c1sc2nc(-c3ccco3)ccc2c1N	-20	79*	34
CC(C)(O)C#Cc1ccc(C(=O)NCc2ccccc2)s1	-9	nt	nt
O=C(O)C[C@H]1c2cc(F)ccc2S(=O)(=O)N1C1CCCCC1	-14	nt	nt
COC(=O)N(c1ccccc1)P1(=S)OCCO1	66	90*	54*
SMILES	RmlC RmlD mix	HIV RNase H inh-1	HIV RNase H inh-2
CCCc1n[nH]c2c1/C(=N\O)CCC2	10	nt	nt
Cc1cccc(C)c1OCC(O)CN1CCC(CN2C(=O)c3cccc4cccc(c34)C2=O)CC1 (centres undefined)	4	nt	nt
COc1ccc(-c2cc3nc4n(c(=O)c3s2)CCOC4)cc1	nt	-3	nt
O=C(O)c1ccc2c(c1)NC(=O)C(N1CCCC1)S2 (centres undefined)	12	92*	63*
FC(F)(F)c1nc2ccccc2nc1N/N=C/c1c(Cl)cccc1Cl	8	nt	nt
Cc1ccc2cc3cc(C(=O)N4CCN(C(=O)c5ccco5)CC4)sc3nc2c1	6	55*	29
Cc1ccc(-c2nnc(SCC(=O)Nc3ccc(S(=O)(=O)N4CCCCCC4)cc3)o2)cc1	11	65*	?
CO/C([O-])=N/c1c[n+](-c2ccc(C)cc2)no1	-1	3	nt
O=C(CCSc1ccc(Cl)c(Cl)c1)NC12CC3CC(CC(C3)C1)C2	-12	nt	nt
C/C=C/C(=O)Nc1cccc(C2=NOC3(C2)C[C@@H](C(N)=O)N(C(=O)C(c2ccccc2)c2ccccc2)C3)c1 (some centres undefined)	-41	nt	nt
O=C1CC(Sc2nnc(-c3ccccc3)o2)C(=O)N1c1ccccc1 (centres undefined)	12	52*	19
COc1ccc(OCCOC(=O)c2ccc(-n3cnnn3)cc2)cc1	-7	nt	nt
COc1ccc(-c2nnc(-c3cc4ccccc4oc3=O)o2)cc1	-2	nt	nt
Cc1nn2c(-c3cccc(NC(=O)CSc4nc5ccccc5o4)c3)nnc2c2ccccc12	13	89*	66*
